High-throughput results from PubChem BioAssay.
SMARCA2 activ: SMARCA2 function activation, primary screen; activation, % at 9.1 µM; MG213 cells, MMTV-luciferase reporter, dexamethasone, overnight; AID 652017; actives 1% (n = 370,000); in the data active = activation above about 7.8%
GalR3 antagonist: human GalR3 antagonism; actives 0.44% (n = 360,000); O60755; inhibition, % at 3 µM; HEK293 GalR3-CNG cAMP membrane potential fluorescence; galR3 body fused to GalR1 C-terminus;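 active = inhibition above the screen-wide average plus 3 SD, cut at about 13% in these data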;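 also: forskolin and galanin both at EC90 stimulate the cells; cAMP rise reported by CNG channel membrane potential dye signal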
Target sequence (O60755 1-299 limits assumed): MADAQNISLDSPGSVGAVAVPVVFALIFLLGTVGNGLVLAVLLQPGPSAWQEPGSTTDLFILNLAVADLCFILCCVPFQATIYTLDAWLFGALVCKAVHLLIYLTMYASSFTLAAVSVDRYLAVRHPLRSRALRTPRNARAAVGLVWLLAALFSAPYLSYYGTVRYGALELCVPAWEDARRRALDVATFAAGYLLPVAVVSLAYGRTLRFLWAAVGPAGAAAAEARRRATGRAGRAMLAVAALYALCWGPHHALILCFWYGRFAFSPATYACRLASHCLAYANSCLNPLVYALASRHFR
FXN GAA850 act: frataxin GAA850 promoter activation | HEK293 lucGAA850 FXN promoter luciferase reporter, 24 h; percent of 10 µM SAHA response | activation, % at 6 µM | actives 0.56% (n = 360,000) | AID 540364;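 active = activation above the average of all compounds screened plus 3 SD, cutoff fixed separately per campaign, cut at about 7.5% in these data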
NR2F2 inh: NR2F2 (human) inhibition, primary screen; P24468; HEK293T NGFI-A luciferase reporter, luminescence; inhibition, % at 8.6 µM; actives 0.7% (n = 370,000); AID 686940;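 active = inhibition above a per-plate cutoff, mean inhibition of test wells between control levels plus 3 SD, cut at about 38% in these data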;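 also: cells cotransfected with COUP-TFII expression vector driving the NGFI-A reporter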
Target sequence (P24468 whole entry, looked up): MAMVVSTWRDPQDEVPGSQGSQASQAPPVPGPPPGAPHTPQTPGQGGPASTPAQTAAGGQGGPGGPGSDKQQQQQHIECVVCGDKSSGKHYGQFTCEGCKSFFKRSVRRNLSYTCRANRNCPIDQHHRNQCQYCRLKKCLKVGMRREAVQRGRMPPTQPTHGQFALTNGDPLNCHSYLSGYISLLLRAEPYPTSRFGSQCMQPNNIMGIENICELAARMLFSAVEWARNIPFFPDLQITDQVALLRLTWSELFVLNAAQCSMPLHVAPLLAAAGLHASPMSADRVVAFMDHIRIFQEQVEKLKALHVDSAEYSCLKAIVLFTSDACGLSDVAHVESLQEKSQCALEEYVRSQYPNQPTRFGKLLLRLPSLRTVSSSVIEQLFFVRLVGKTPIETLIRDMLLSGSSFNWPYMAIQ
Gli-Sufu block: Gli-Sufu pathway antagonism; inhibition, % at 5 µM; AID 588413; Sufu-KO-LIGHT fibroblasts, Gli luciferase reporter luminescence; actives 0.74% (n = 340,000);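 active = inhibition above about 55%, limit read from the data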
Cardio protect: protects H9c2 cardiomyocytes from peroxide injury. H2O2 injury protection, ATPLite, 2 h. protection from H2O2 cell death, % at 20 µM. actives 0.63% (n = 360,000). AID 588492;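 active = compounds giving at least 50% protection of heart cells from peroxide-induced death in the single-dose screen, raw or plate-pattern-corrected value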
GAA30 counter: counter-screen for GAA850 frataxin promoter activators: GAA30 promoter activation; shares compounds with FXN GAA850 act; HEK293 lucGAA30 FXN promoter luciferase, 24 h; DMSO = 0%, 5 µM ipriflavone = 100%; activation, % at 6 µM; actives 66% (n = 1,900); AID 588350;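 active = mean activation above the mean of solvent-only control wells plus 3 SD, cut at about 22% in these data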;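 also: counterscreen of GAA850 promoter hits where activity marks nonselective or luminescence artifacts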
GAA850 confirm: GAA850 FXN promoter activation confirmation; AID 588351; activation, % at 6 µM; HEK293 lucGAA850 FXN promoter luciferase reporter, 24 h; 100% = activation by SAHA; shares compounds with FXN GAA850 act; actives 86% (n = 1,900);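 active = mean activation above a set limit taken from the primary screen, cut at about 8% in these data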
Gli-Sufu confirm: Gli-SUFU antagonism confirmation, single concentration. actives 40% (n = 2,500). Sufu-KO-LIGHT cells, Gli luciferase reporter, luminescence. inhibition, % at 5 µM. AID 602428. shares compounds with Gli-Sufu block;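 active = mean inhibition at 5 µM reaching about 45%, limit read from the data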
SufuKO cytotox: cytotoxic in Gli-SUFU antagonist counter-screen; shares compounds with Gli-Sufu block; Sufu-KO-LIGHT cells cytotoxicity, ATP luminescence; cytotoxicity, % at 5 µM; actives 32% (n = 2,500); AID 651994;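 active = mean cytotoxicity at 5 µM above about 25%, limit read from the data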;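 also: cells exposed to compound overnight for roughly 16 to 18 hours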
Wnt3a cs: Wnt3a reporter inhibition counter-screen | shares compounds with Gli-Sufu block | Wnt-LIGHT cells, Wnt3a-driven luciferase reporter, luminescence | inhibition, % at 6.25 µM | actives 20% (n = 2,500) | AID 651995;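 active = mean inhibition above about 25%, limit read from the data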
SMARCA2 act conf: confirmation of SMARCA2 (BRM) function activators; actives 30% (n = 3,500); MG213 cells, MMTV-luciferase with dexamethasone, luminescence, overnight; MG213 cells expressing E1A, Rb sequestered; DMSO wells 0%, reference activator 100%; activation, % at 9.1 µM; AID 652260; shares compounds with SMARCA2 activ;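 active = activation above its plate's cutoff, the mean activation of tested wells plus 3 SD, cut at about 7.9% in these data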
GAL4-VP16 Luc: GAL4-VP16 reporter activation counter-screen. shares compounds with SMARCA2 activ. HEK293 GAL4-VP16 pG5luc reporter, luciferase luminescence; scaled: DMSO wells 0%, SAHA wells 100%. activation, % at 9.1 µM. actives 41% (n = 3,500). AID 686939;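 active = activation above the solvent-only control well mean plus 3 SD, averaged across control plates, cut at about 5.2% in these data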
Gal4-VP16 ctr: counter-screen for COUP-TFII antagonists: inhibitors of VP16; shares compounds with NR2F2 inh; HEK293 Gal4-VP16 luciferase reporter, luminescence; inhibition, % at 8.5 µM; actives 25% (n = 2,500); AID 687007; in the data active = inhibition above about 13%
NR2F2 inh conf: COUP-TFII (NR2F2) inhibition, confirmation assay. AID 687008. shares compounds with NR2F2 inh. HEK293 NGFI-A luciferase reporter, luminescence. inhibition, % at 8.5 µM. actives 45% (n = 2,500);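 active = mean inhibition over three repeats above a set limit taken from the earlier primary screen, cut at about 38% in these data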
Each line names hits and unclear results; the compound was inactive in the other large screens (follow-up assays come after a bar, where shown). The list is not random: actives were taken first. Their share in the collection is about 3.4%.

CCCCCc1nc2ccccc2c(=O)n1-c1ccccc1[N+](=O)[O-]	none
C=CCNC(=O)c1c(N)n(Cc2ccco2)c2nc3ccccc3nc12	FXN GAA850 act 9.6 | GAA30 counter inactive | GAA850 confirm 8.6
CC(NCc1ccc(Cl)cc1Cl)C(O)c1ccccc1 (stereo not drawn)	none
CC(NCc1cccc(Cl)c1Cl)C(O)c1ccccc1 (stereo not drawn)	Gli-Sufu block 96.8 | Gli-Sufu confirm inactive | SufuKO cytotox inactive | Wnt3a cs inactive
COC(=O)C1=C(c2cc3ccccc3o2)C[C@@H]2CC[C@H]1N2C(=O)N1CCC(O)CC1	none
O=c1cccc2n1C[C@@H]1C[C@@H]2CN(CC(O)c2ccc([N+](=O)[O-])cc2)C1 (stereo partly drawn)	none
O=[N+]([O-])c1cc([As](=O)(O)c2ccc(O)c([N+](=O)[O-])c2)ccc1O	none
COC(=O)C1=C(c2ccc(OCc3ccccc3)cc2)C[C@@H]2CC[C@H]1N2C(=O)NCc1ccc(N(C)C)cc1	none
O=C1Nc2ccccc2/C1=C/c1cnc[nH]1	none
COc1c(O)cc2c(c1OC)-c1ccc(SC)c(=O)cc1C(NC(C)=O)CC2 (stereo not drawn)	Gli-Sufu block 66.6 | Gli-Sufu confirm 62.1 | SufuKO cytotox 62.4 | Wnt3a cs inactive
COC(=O)C1=C(c2cc3ccccc3o2)C[C@@H]2CC[C@H]1N2C(=O)N1CCC(C)CC1	none | Gli-Sufu confirm inactive | SufuKO cytotox inactive | Wnt3a cs inactive
COc1cc2c(c(OC)c1OC)-c1ccc(O)c(=O)cc1[C@@H](NC(C)=O)CC2	none
CCC12CN3CCN(CC(C3)/C1=N/NC(N)=O)C2	Gli-Sufu block 61.4 | Gli-Sufu confirm inactive | SufuKO cytotox inactive | Wnt3a cs inactive
Cn1c(NN=O)nc2ccccc21	Gli-Sufu block 82.8 | Gli-Sufu confirm inactive | SufuKO cytotox inactive | Wnt3a cs inactive
CCCCCOc1ccc(C)cc1CN(CCCl)CCCl	none (no result: FXN GAA850 act, Cardio protect)
CC(C)c1ccc(N2C(=O)NC(=O)/C(=C/C=C/c3ccco3)C2=O)cc1	FXN GAA850 act 8.7 | GAA30 counter inactive | GAA850 confirm 20.0
CN(C)C(=S)SSC(=S)N(C)C	SMARCA2 activ 15.3, FXN GAA850 act 27.4, Gli-Sufu block 68.0 (no result: GalR3 antagonist) | GAA30 counter inactive | GAA850 confirm inactive | SMARCA2 act conf inactive | GAL4-VP16 Luc 15.5
O=[N+]([O-])NC1=NCN(Cc2ccco2)CN1Cc1ccco1	Gli-Sufu block 90.9 | Gli-Sufu confirm inactive | SufuKO cytotox inactive | Wnt3a cs inactive
COC(=O)[C@@H]1[C@@H](C(=O)OC)C2(c3ccccc3-c3ccccc32)N(c2ccc(Cl)cc2)N1C#N	FXN GAA850 act 13.0, NR2F2 inh 47.0 | GAA30 counter inactive | GAA850 confirm inactive | Gal4-VP16 ctr 49.7 | NR2F2 inh conf 46.8
N/C(=N\N=C/c1ccc(-c2ccc(O)c(C(=O)O)c2)o1)N[N+](=O)[O-]	none
NP(=O)(Nc1ccccc1)Nc1ccccc1	none
Cc1ccc(N2C(=O)NC(=O)/C(=C/C=C/c3ccco3)C2=O)cc1	none
CCN(CC)C(=O)c1ccc(NC(=O)CSc2nnnn2-c2cc(OC)ccc2OC)cc1	Gli-Sufu block 70.3 | Gli-Sufu confirm inactive | SufuKO cytotox inactive | Wnt3a cs inactive
CN(C)c1ccc(N=Cc2c(O)n(CCC3=CCCCC3)c(=O)[nH]c2=O)cc1	FXN GAA850 act 24.6 (no result: SMARCA2 activ, GalR3 antagonist, NR2F2 inh) | GAA30 counter inactive | GAA850 confirm inactive
N/C(=N\[N+](=O)[O-])N1CCN(C(=O)OC2CCCC2)CC1	none
COc1ccc2c(c1)/C(=C/c1cnc[nH]1)C(=O)N2	SMARCA2 activ 17.3, FXN GAA850 act 43.2 | GAA30 counter 116.1 | GAA850 confirm 75.6 | SMARCA2 act conf 10.7 | GAL4-VP16 Luc inactive
Cn1cccc1/C=C1\C(=O)NC(=O)N(Cc2ccccc2)C1=O	FXN GAA850 act 8.0 | GAA30 counter inactive | GAA850 confirm 24.4
CCCCCc1nc2c(c(=O)c3ccccc3n2C)c(=O)n1C1CCCCCC1	none | Gli-Sufu confirm inactive | SufuKO cytotox inactive | Wnt3a cs inactive
CN1CCN(Cc2nc3ccccc3n2C)CC1	none
Cc1cccc(C)c1-n1nnnc1C(c1ccnc2ccccc12)N1CCC2(CC1)C(=O)NCN2c1ccccc1 (stereo not drawn)	none (no result: FXN GAA850 act, Gli-Sufu block)
CC(C)CN1CCN(Cc2ccc(C(F)(F)F)cc2)CC1CCO (stereo not drawn)	none
COc1ccc(/C=N/N=C(/N)N[N+](=O)[O-])c(OC)c1	FXN GAA850 act 9.7 | GAA30 counter 74.7 | GAA850 confirm 26.5
COc1ccc(CN2Cc3cc(-c4cccc(F)c4)ccc3-n3nncc3C2)cc1	none (no result: FXN GAA850 act, Gli-Sufu block)
Cc1cc(C)cc(N2C(=O)NC(=O)/C(=C\C=C\c3ccco3)C2=O)c1	FXN GAA850 act 8.9, Cardio protect 61.2 | GAA30 counter inactive | GAA850 confirm inactive
COC(=O)[C@@]1(O)c2c(oc3cccc(O)c3c2=O)C=C[C@H]1O	none (no result: GalR3 antagonist, FXN GAA850 act, Gli-Sufu block, Cardio protect)
